A selection: hits, their analogues and other compounds. The true share with any hit is near 3.5%.
MITF primary: human MITF inhibition, primary screen | inhibition, % at 2.6 µM | O75030 | 650,000 tested, 0.91% active | AlphaScreen MITF homodimerization, bead proximity signal; in the data active = inhibition above about 50%
Target sequence (O75030 whole entry, looked up): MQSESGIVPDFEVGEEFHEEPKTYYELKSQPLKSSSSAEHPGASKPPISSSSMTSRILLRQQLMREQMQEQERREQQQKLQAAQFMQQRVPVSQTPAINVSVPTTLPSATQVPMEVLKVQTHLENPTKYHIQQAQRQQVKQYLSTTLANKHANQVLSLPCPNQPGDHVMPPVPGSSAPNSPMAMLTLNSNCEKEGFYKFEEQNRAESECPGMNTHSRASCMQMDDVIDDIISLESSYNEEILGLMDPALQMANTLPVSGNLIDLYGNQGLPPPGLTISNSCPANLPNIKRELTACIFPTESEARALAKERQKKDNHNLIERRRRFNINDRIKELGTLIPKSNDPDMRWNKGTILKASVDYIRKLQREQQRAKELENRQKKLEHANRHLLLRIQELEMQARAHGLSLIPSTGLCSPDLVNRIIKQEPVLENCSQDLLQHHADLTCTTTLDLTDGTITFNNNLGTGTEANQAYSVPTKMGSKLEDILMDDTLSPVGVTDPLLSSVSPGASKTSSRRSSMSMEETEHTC
FBW7 activator: activators of human E3 ligase FBW7. Q969H0. AID 1259310. 650,000 tested, 0.13% active. AlphaScreen FBW7–phospho-cyclin E peptide binding, activator screen. normalized activity (activation), % at 26.1 µM; in the data active = normalized activity above about 1.9%;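 note: purified mutant Fbw7 with reduced substrate affinity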
GPR151 ag: human GPR151 activation; PathHunter beta-arrestin GPR151 cells, luminescence; AID 1508602; activation, % at 11.2 µM; Q8TDV0; 650,000 tested, 1% active; in the data active = activation above about 4.9%
TEAD-YAP inh: TEAD-YAP interaction inhibition; inhibition, % at 9.12 µM; AID 1259422; HEK-TIYL cells, TEAD-Gal4/YAP UAS-luciferase luminescence; 640,000 tested, 1.4% active; in the data active = inhibition above about 32%
A number is an active result; . = inactive.

SMILES	MITF primary	FBW7 activator	GPR151 ag	TEAD-YAP inh
FC(F)(F)c1cccc(CNc2nc(Nc3cccnc3)nc3c2ncn3-c2ccsc2)c1	.	.	.	56
O=C(NCCn1cc(SCC(=O)N2CCOCC2)c2ccccc21)c1ccc(F)cc1	.	.	.	32.0
CCOC(=O)CNC(=O)OCc1ccccc1	.	.	.	.
CCOc1ccc(C2C(C(=O)OC)=C(C)Nc3nnnn32)cc1 (stereo unspecified)	.	.	.	.
Nc1cc2c(cc1[N+](=O)[O-])OCCO2	.	.	.	.
COc1cccc(C2=Nn3c(nnc3-c3ccccc3O)SC2)c1	.	.	.	.
COc1ccc(C(=O)Nc2cccc(OC(=O)c3ccc(C)c(S(=O)(=O)N4CCOCC4)c3)c2)cc1	.	.	.	66
O=C(CCNc1c(N2CCCC2)c(=O)c1=O)NCc1ccc(Cl)cc1	.	.	.	.
Cc1ccc(N2C(=O)SC(Nc3ccc(I)cc3)C2=O)cc1 (stereo unspecified)	.	.	.	.
Oc1ccccc1N1CCN(c2nncc(-c3ccc(C(F)(F)F)cc3)n2)CC1	.	.	.	.
O=C(NC1CCCCCC1)/C(=C/c1ccco1)n1nnnc1-c1ccccc1	.	.	.	34.5
CN(c1ncnc(N)c1[N+](=O)[O-])C1CCCCC1	.	.	.	53.7
OCCC1CCCCN1c1ccnc2c(-c3ccc(Cl)cc3)cnn12 (stereo unspecified)	.	.	.	47
O=C(NCc1ccco1)c1ccc2cncc(-c3cc4ccccc4o3)c2n1	.	.	.	54
O=S(=O)(c1ccc(Cl)s1)N1CCc2ccccc2C1	.	.	.	40.9
CC(=O)c1cccc(-c2nc(C)cc(Nc3ccc(N4CCOCC4)cc3)n2)c1	.	.	.	.
COC(=O)c1ccc(S(=O)(=O)N2CCCc3ccccc32)cc1	.	.	.	62.5
CC(=O)Nc1ccc(Nc2ccnc(Nc3ccc(C(F)(F)F)cc3)n2)cc1	.	.	.	59.8
COc1ccc(CN2CCC(CNC(=O)c3cc(C(C)(C)C)[nH]n3)CC2)cc1	.	.	.	.
CC(Cc1ccco1)NC(=O)c1cc2ccccc2oc1=O (stereo unspecified)	.	3.0	.	.
CCc1ccc(C(=O)Nc2ccc(Br)cc2)cc1	.	.	.	.
Cc1ccn2cc(-c3ccc(S(=O)(=O)N(C)C)cc3)nc2c1	.	.	.	48.1
C=CCn1c(=O)c2c(nc3n(-c4ccccc4C)c(C)cn23)n(C)c1=O	.	2.1	.	.
COc1ccccc1N1CCN(C(=O)c2c(-c3ccccc3)noc2C)CC1	.	.	.	43.6
Cn1nccc1Nc1nc(NCCCN2CCCC2=O)c2ncn(-c3ccsc3)c2n1	.	.	.	.
SMILES	MITF primary	FBW7 activator	GPR151 ag	TEAD-YAP inh
Cc1cnc(Nc2ccc(-n3ccnc3)cc2)nc1NCc1cccc(C(F)(F)F)c1	.	.	.	37
COc1ccccc1NC(=O)Cn1cc(C(C)=O)c2ccccc21	.	.	.	37
NC(=O)c1ccc(N2CCN(S(=O)(=O)c3ccc4ccccc4c3)CC2)c([N+](=O)[O-])c1	.	.	.	45
Cc1ccccc1C(=O)NC(C)c1n[nH]c(=S)n1C (stereo unspecified)	.	.	.	.
NS(=O)(=O)c1ccc(CNC(=S)NCc2ccc(Cl)cc2)cc1	.	.	.	.
CCN(CC)c1ccc(/C=N/OCC(=O)N2CCc3ccccc32)cc1	.	.	.	.
COc1cc(NC(=O)c2ccc3nc(-c4c(C)nn(C)c4C)sc3c2)cc(OC)c1OC	.	.	.	35
CCCCOC(=O)c1ccccc1C(=O)c1ccc2nc(NC(=O)OC)[nH]c2c1	.	.	.	39
COc1cccc2cc(C(=O)NCc3ccco3)c(=Nc3ccc(C(=O)O)cc3)oc12	.	.	.	46.2
CCCN1C(=O)C(O)(CC(=O)c2ccc([N+](=O)[O-])cc2)c2cc(Br)ccc21 (stereo unspecified)	.	.	.	50.0
CCOC(=O)CN1C(=O)C(C)(C)Oc2ccc(C(=O)Nc3ccccc3)cc21	.	.	.	.
Cc1nc2c(ccc3nc(NC(=O)CCc4ccccc4)sc32)s1	.	.	.	48
CCCN1C=C(C(=O)OC)C(c2cccc(Oc3ccccc3)c2)C(C(=O)OC)=C1	.	2.1	.	.
CCS(=O)(=O)N1CC=C[C@@H]1C(=O)NCCc1ccccc1	.	.	.	.
O=C(NCc1ccccc1)c1noc2c1COc1ccccc1-2	.	.	.	.
COc1cc(N=c2c([N+](=O)[O-])nn(-c3cccc(Cl)c3)n2O)cc(OC)c1	.	.	.	.
COc1ccccc1OCC(=O)NCCSCc1cccc(Cl)c1	.	.	.	.
CCOc1ccc(NC(=O)COC(=O)c2cc(=O)c3ccccc3o2)cc1	.	.	.	.
O=C(O)c1cccc(-n2cccc2/C=C2/NC(=O)N(c3cccc(Cl)c3)C2=O)c1	.	.	.	.
Cc1cc(C)nc(/N=C(\N)Nc2ccccc2)n1	.	.	.	.
O=C(O)c1cccc(-c2cnn3c(N4CCC[C@H]4CO)ccnc23)c1	.	.	.	101
CC(=O)Nc1ccc(Nc2nc(N3CCN(c4ccccn4)CC3)ncc2C)cc1	.	.	.	49
CCOC(=O)C1CCCN(c2c(N3CCN(c4cccc(Cl)c4)CC3)c(=O)c2=O)C1 (stereo unspecified)	.	.	.	.
COc1cc(Nc2nc(NC3CCC(O)CC3)nc3c2ncn3-c2ccsc2)cc(OC)c1OC (stereo unspecified)	.	.	.	68
CC(=O)N1CCc2c(sc3nc(-c4cc5cc(Cl)ccc5oc4=O)[nH]c(=O)c23)C1	.	.	.	.
SMILES	MITF primary	FBW7 activator	GPR151 ag	TEAD-YAP inh
Cc1ccc(-n2ncc3c(N4CCCCC4)ncnc32)c(C)c1	.	.	.	.
Cc1cccc(NC(=O)CCCn2c(=S)[nH]c3ccsc3c2=O)c1	.	.	.	.
O=c1oc2ccc(Cl)cc2c(=O)n1-c1cccc(C(F)(F)F)c1	.	.	.	76.0
CN1CCN(C(CNS(=O)(=O)c2ccc(Cl)cc2)c2ccc3c(c2)OCO3)CC1 (stereo unspecified)	.	2.4	.	.
N#Cc1cc2c(N)c(C(=O)Nc3ccccc3)sc2nc1N	.	.	.	.
CCCCCCC(=O)Oc1ccc(-c2cnc3ccccc3n2)cc1	.	.	.	.
CCC1=Nc2cc(C(=O)NCCCOC)ccc2Sc2ccccc21	.	.	.	57
CCN(CC)c1ccc(/C=N/NC(=O)c2cc(Cl)ccc2O)c(O)c1	.	.	.	.
CC(=O)N1c2ccccc2NC2=C(C(=O)CCC2)C1c1cccs1 (stereo unspecified)	.	.	.	49
CCCCOc1ccc(C(=O)NO)cc1OC	.	.	.	39.7
N#Cc1c2c(c(Cl)n3c1nc1ccccc13)CCC2	.	1.9	.	.
N#CC1=C2SCC(O)(c3ccccc3)N2C(=O)CC1c1cccs1 (stereo unspecified)	.	.	.	42
CC(C)c1ccc(NC(=O)CSc2nc3ccccc3n2S(=O)(=O)c2cccs2)cc1	.	.	.	.
CCc1ccc(Oc2coc3cc(OC(C)=O)ccc3c2=O)cc1	.	.	.	.
CCC(=O)Oc1ccc(-c2cnc3ccccc3n2)cc1	.	.	.	41
CCCCNS(=O)(=O)c1ccc2nc(SCC(C)=O)[nH]c2c1	.	.	.	34
